Results as given in PubChem BioAssay AID1347075 (National Center for Advancing Translational Sciences (NCATS), 2019).
The campaign covered roughly 400,000 compounds. About 5,500 (1.4%) were called active. Not shown: some 9% with an inconclusive outcome. The full list was thinned out, with actives kept by preference. Values without a mark were called inactive. Calls come from the whole dose curve; as a rule, active = well fitted cell-killing curve with a large enough effect; inconclusive = small, poorly fitted or top-dose-only effect, or effect the other way; inactive = flat fitted curve, though single readings scatter.

experiment: qHTS assay for MDR1-selective chemotherapeutics: Primary screen using the parental adenocarcinoma cell KB-3-1; conditions: KB-3-1 viability, CellTiter-Glo ATP luminescence, 72 h; series mostly up to 46.1 µM; activity change, negative = cytotoxic: at the top concentration; note: nearly all actives have a fitted effect of over 60% in size
How it was run: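 KB-3-1 cells, DMEM (no phenol red) + 10% FBS; compound by pin transfer, 72 h, 37 °C. Readout: CellTiter-Glo luminescence after 10 min. Data normalized, curve-fitted.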
% is set by controls: 0 for no effect and ±100 for the full control effect; potency is the fitted concentration of half-maximal effect.

Compound	Potency	activity change, negative = cytotoxic [%]
CCCNC(=O)C1CCC(Cn2c(=O)c3sccc3n(Cc3ccccc3F)c2=O)CC1 (stereo not given)		3.19
COCCN(Cc1ccco1)C(=O)Cn1ncc2c([nH]c3ccccc32)c1=O		0
COc1ccc(-n2c(=O)c3c(c4cc(OC)ccc4n3C)n(Cc3cccc(C)c3)c2=O)cc1		4.89
Cc1ccc(C)c(-n2c(SCC(=O)O)nc3sc4c(c3c2=O)CCCC4)c1		-7.55
CCN(C(=O)CSc1nnc(C)n2c1cc1occc12)c1ccccc1		12.3
COc1cccc(CNC(=O)C2CCN(S(=O)(=O)c3ccc4c(ccn4C)c3)CC2)c1		6.47
O=C(NCCCO)C(=O)Nc1c2c(nn1-c1ccc(F)cc1)CSC2		3.4
CCc1ccccc1NC(=O)/C(=C/c1ccccc1)c1ccccc1	inactive	
CC[C@H]1CN2CCc3cc(OC)c(OC)cc3[C@@H]2C[C@@H]1C[C@H]1NCCc2cc(OC)c(OC)cc21	0.259 µM (active)	
CC(C)C1N=C2c3ccccc3N=C(SCC(=O)c3ccc(O)c(O)c3)N2C1=O (stereo not given)	23.1 µM (active)	
Cc1cccc(C)c1NC(=O)CNC(=O)c1c(C)nn(-c2ccccc2)c1C		-8.93
COc1ccc(NC(=O)c2cnc(Nc3ccc(C)c(Cl)c3)c3ccccc23)cc1OC		13.9
Cc1ccc(-c2cnc(C3CC3)o2)cc1S(=O)(=O)Nc1cccc(C)c1C		-2.72
Cc1ccc(NC(=O)Nc2sc3nc4n(c(=O)c3c2C)CCC(C)CC4)c(Cl)c1 (stereo not given)		-1.46
COc1cc(/C=C2\Oc3ccc(C#Cc4ccc(O)cc4)cc3C2=O)cc(OC)c1	16.4 µM (active)	
CCCCC(CCCC)c1ccc(C=Nc2ccc(/C=C/c3ccnc4ccccc34)cc2)cc1		0
COc1ccc(N2CCN(C(=O)COc3ccc4c(C)cc(=O)oc4c3)CC2)cc1		14.4
COC(=O)C1C(=O)c2c([nH]c(C(=O)OCCSC)c2C)CC1C (stereo not given)		5.65
CCN(CC)c1ccc(NC(=O)c2ccc(Cl)nc2)cc1	5.17 µM (active)	
Cn1c(=O)c2c(nc(NCCc3ccccc3)n2Cc2ccccc2Br)n(C)c1=O		-14.2
CCc1ccccc1OCCSc1nc(-c2cccs2)nc2cc(=O)[nH]n12		-16.6
COc1cccc(-c2nc(S(=O)(=O)c3ccc(C)cc3)c(NCc3ccccc3)o2)c1		-8.2
COC(=O)c1ccccc1S(=O)(=O)Nc1ccc(OC)cc1		0
CSc1nn(Cc2cccc(C)c2)c(N)c1S(=O)(=O)c1ccccc1		-14.3
CC(=O)c1cccc(-c2cnc3c(NC=O)cc(-c4ccccc4Oc4ccccc4)cn23)c1		-2.94

Compound	Potency	activity change, negative = cytotoxic [%]
CC1(C)CC(N2CCN(C(c3ccccc3)c3ccccc3)CC2)=CC(=[N+]2CCCCC2)C1	0.517 µM (active)	
CC1CCCCN1CC(=O)N1CCCc2c1c(=O)oc1ccc(OCc3ccccc3)cc21 (stereo not given)		-3.44
O=S(=O)(Cc1ccc(Cl)cc1Cl)c1ccc(Cl)cc1	1.64 µM (active)	
Fc1ccccc1Cc1ccc(Cl)nn1		4.26
Brc1nc2ncnc(NCc3ccco3)c2[nH]1		-9.05
CCOc1ccc(NC(=O)C(CC(C)C)N2Cc3ccccc3C2=O)cc1 (stereo not given)		-18.3
CN(Cc1cncn1C)c1ncnc2ccc(-c3ccc4c(c3)OCO4)cc12		20
Cc1cc(NC(=O)c2cccc(Cl)c2)ccc1-c1cc2ccccc2oc1=O		-2.7
COc1ccccc1OCc1ccc(C(=O)NC(C)c2ccccc2)o1 (stereo not given)		-14.5
Cc1ccc(C(=O)N/C(=C/c2ccc(-c3cccc([N+](=O)[O-])c3)o2)C(=O)NCCCN(C)C)cc1		23
COCCn1c(CCC(=O)Nc2cc(C)ccc2C)nc2cccnc21		7.34
CC(=O)c1sc(N2C(=O)c3oc4ccccc4c(=O)c3C2c2ccc(C)cc2)nc1C (stereo not given)		-14.2
O=C(CSc1oc(-c2ccco2)nc1S(=O)(=O)c1ccc(Cl)cc1)c1ccccc1		2
Cc1ccc(OCCSc2nc(-c3cccs3)nc3cc(=O)[nH]n23)cc1Cl		-7.11
COCCn1cnc2c1c(=O)n(Cc1ccc(Br)cc1)c(=O)n2Cc1ccccc1		6.16
CCOc1ccccc1N(C)C(=O)c1cc2c(s1)-c1ccccc1OC2		3.52
O=[N+]([O-])c1ccc(/C=C/c2ccc3cccnc3c2)cc1		-25.6
COc1ccccc1NC(=O)C1=C(C)Nc2nc3ccccc3n2C1c1cccs1 (stereo not given)	3.26 µM (active)	
COc1cc(OC)c(OC)cc1/C=C/c1nc2ccccc2c(=O)n1-c1ccc(Br)c(C)c1		-8.72
CCOC(=O)c1ccc(N2C(=O)c3[nH]nc(-c4ccccc4)c3C2c2ccc(C(C)C)cc2)cc1 (stereo not given)	18.4 µM (active)	
COc1ccc(OC)c(CNC(=O)Cn2nc(C)c3c(C)n(-c4ccccc4)nc3c2=O)c1		-12.2
Cc1ccc(-c2ccc(CN3C(C(C)C)C(=O)N(Cc4cn(CCC5OCCO5)nn4)CCS3(=O)=O)cc2)cc1 (stereo not given)	18.4 µM (active)	
CN(Cc1cn(Cc2ccc(C(F)(F)F)cc2)nn1)C1CN(Cc2cn(Cc3ccc(C(F)(F)F)cc3)nn2)S(=O)(=O)C1 (stereo not given)	10.3 µM (active)	
N#Cc1c(-c2cccs2)nc(SCC(=O)c2ccc(Br)cc2)[nH]c1=O		2.12
CCC(=O)Nc1cccc(-c2nc3cc(C)ccc3o2)c1		-5.02
